# Measured values published in the supplement of paper PMC8728848.
# Many of the other results were omitted from the sample, so the strongest signals are more common in it than they were.
# B1: GS14009A-pdi-495-27-495 (Parabacteroides distasonis) (protein)
# chain: FEEVNTDPDSPTDVPTTNLLAYSLYYTSYRLYDRWFAMDEPMTFCGYASKMTYIDESRYNFRTGVQDTNWEYLYRILNNLKDIEKRATFNETPNMLNVSKVMQVHLMQVATDRWRDVPYTDAAKMTDGILQPKYDKQEDIYPGLLATLKEAADGFADGGSDDLGEGDLLFGGDIEKWQRYCNSMRLRLAMRISEVSPALAKETVEEVMGNPTKYPIMESNDDNAFFWWIGTDPNYYEPMADGYRTRKTEYCAADVIVDHMNTREDPRRSSYFQPTKESVEAGEPKYVGYTIGAKANAVASKYSIWGARFFTDLAGFSPYMRVAEPWFCVAEASMLGWNTGISAEDAYNKAVTYSMEENSVSAEDIADYLANAGKFTNDKKQIYYEEWVAMFKQGMEGWSLYRRTGVPDNLYPAPGRPANYSNHNVPPFRSPYPDKERNLNNANCAPFDAEVVDNLWGKQMWWDTRTGVH
# Assays:
# Assay in all cases: glycan array binding signal (z-score within array); higher = stronger binding
# Settings in all cases: glycan notation: IUPAC condensed, linker removed
# [1] = biological target: Fuc(a1-2)Gal(b1-3)GlcNAc(b1-2)Man(a1-3)[Fuc(a1-2)Gal(b1-3)GlcNAc(b1-2)Man(a1-6)]Man(b1-4)GlcNAc(b1-4)GlcNAc
# Outline: (§1)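 Glycan array data were curated from 3228 arrays in the Consortium for Functional Glycomics database and kept only where the protein sequence was available. Glycan names were converted to IUPAC-condensed notation, and columns mapping to the same glycan were averaged. The binding signal is a within-array Z-score, averaged across arrays of the same protein sequence at different concentrations or buffers and across linkers. Negative Z-scores can be read as non-binding.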
# [2] = biological target: Fuc(a1-2)Gal(b1-3)GlcNAc(b1-3)[Fuc(a1-2)Gal(b1-3)GlcNAc(b1-6)]GalNAc
# Outline: as §1
# [3] = biological target: Fuc(a1-2)[Gal(a1-3)]Gal(b1-3)GalNAc
# Outline: as §1
# [4] = biological target: Fuc(a1-2)[Gal(a1-3)]Gal(b1-4)[Fuc(a1-3)]GlcNAc(b1-3)GalNAc
# Outline: as §1
# [5] = biological target: Fuc(a1-2)[GalNAc(a1-3)]Gal(b1-4)GlcNAc(b1-2)Man(a1-3)[Fuc(a1-2)[GalNAc(a1-3)]Gal(b1-4)GlcNAc(b1-2)Man(a1-6)]Man(b1-4)GlcNAc(b1-4)[Fuc(a1-6)]GlcNAc
# Outline: as §1
# [6] = biological target: Fuc(a1-2)[GalNAc(a1-4)]Gal(b1-4)GlcNAc
# Outline: as §1
# [7] = biological target: Gal(a1-3)Gal(b1-3)GlcNAc(b1-6)GalNAc
# Outline: as §1
# [8] = biological target: Gal(a1-3)Gal(b1-4)Glc
# Outline: as §1
# [9] = biological target: Gal(a1-4)Gal(b1-3)GlcNAc(b1-2)Man(a1-3)[Gal(a1-4)Gal(b1-3)GlcNAc(b1-2)Man(a1-6)]Man(b1-4)GlcNAc(b1-4)GlcNAc
# Outline: as §1
# [10] = biological target: Gal(a1-4)Gal(b1-4)GlcNAc(b1-2)Man(a1-3)[Gal(a1-4)Gal(b1-4)GlcNAc(b1-2)Man(a1-6)]Man(b1-4)GlcNAc(b1-4)GlcNAc
# Outline: as §1
# [11] = biological target: Gal(b1-3)GalNAc(b1-4)Gal(b1-4)Glc
# Outline: as §1
# [12] = biological target: Gal(b1-3)GlcNAc(b1-3)Gal(b1-4)GlcNAc(b1-2)Man(a1-3)[Gal(b1-3)GlcNAc(b1-3)Gal(b1-4)GlcNAc(b1-2)Man(a1-6)]Man(b1-4)GlcNAc(b1-4)GlcNAc
# Outline: as §1
# [13] = biological target: Gal(b1-3)[Fuc(a1-4)]GlcNAc(b1-2)Man(a1-3)[Gal(b1-3)[Fuc(a1-4)]GlcNAc(b1-2)Man(a1-6)]Man(b1-4)GlcNAc(b1-4)[Fuc(a1-6)]GlcNAc
# Outline: as §1
# [14] = biological target: Gal(b1-3)[Fuc(a1-4)]GlcNAc(b1-6)GalNAc
# Outline: as §1
# [15] = biological target: Gal(b1-4)GlcNAc(b1-2)Man(a1-3)[GlcNAc(b1-4)][Gal(b1-4)GlcNAc(b1-2)Man(a1-6)]Man(b1-4)GlcNAc(b1-4)GlcNAc
# Outline: as §1
# [16] = biological target: Gal(b1-4)GlcNAc(b1-3)Gal(b1-4)GlcNAc(b1-2)Man(a1-3)[Gal(b1-4)GlcNAc(b1-3)Gal(b1-4)GlcNAc(b1-2)Man(a1-6)]Man(b1-4)GlcNAc(b1-4)GlcNAc
# Outline: as §1
# [17] = biological target: Gal(b1-4)GlcNAc(b1-3)Gal(b1-4)GlcNAc(b1-2)[Gal(b1-4)GlcNAc(b1-3)Gal(b1-4)GlcNAc(b1-6)]Man(a1-6)[Gal(b1-4)GlcNAc(b1-3)Gal(b1-4)GlcNAc(b1-2)Man(a1-3)]Man(b1-4)GlcNAc(b1-4)GlcNAc
# Outline: as §1
# [18] = biological target: Gal(b1-4)GlcNAc(b1-3)Gal(b1-4)GlcNAc(b1-2)[Gal(b1-4)GlcNAc(b1-3)Gal(b1-4)GlcNAc(b1-6)]Man(a1-6)[Gal(b1-4)GlcNAc(b1-3)Gal(b1-4)GlcNAc(b1-2)Man(a1-3)]Man(b1-4)GlcNAc(b1-4)[Fuc(a1-6)]GlcNAc
# Outline: as §1
# [19] = biological target: Gal(b1-4)GlcNAc(b1-3)Gal(b1-4)GlcNAc(b1-3)Gal(b1-4)GlcNAc(b1-3)Gal(b1-4)GlcNAc(b1-2)Man(a1-3)[Gal(b1-4)GlcNAc(b1-3)Gal(b1-4)GlcNAc(b1-3)Gal(b1-4)GlcNAc(b1-3)Gal(b1-4)GlcNAc(b1-2)Man(a1-6)]Man(b1-4)GlcNAc(b1-4)[Fuc(a1-6)]GlcNAc
# Outline: as §1
# [20] = biological target: Gal(b1-4)GlcNAc(b1-3)Gal(b1-4)GlcNAc(b1-3)Gal(b1-4)GlcNAc(b1-3)Gal(b1-4)GlcNAc(b1-2)[Gal(b1-4)GlcNAc(b1-3)Gal(b1-4)GlcNAc(b1-3)Gal(b1-4)GlcNAc(b1-3)Gal(b1-4)GlcNAc(b1-6)]Man(a1-6)[Gal(b1-4)GlcNAc(b1-3)Gal(b1-4)GlcNAc(b1-3)Gal(b1-4)GlcNAc(b1-3)Gal(b1-4)GlcNAc(b1-2)Man(a1-3)]Man(b1-4)GlcNAc(b1-4)[Fuc(a1-6)]GlcNAc
# Outline: as §1
# [21] = biological target: Gal(b1-4)GlcNAc(b1-3)Gal(b1-4)GlcNAc(b1-3)Gal(b1-4)GlcNAc(b1-3)Gal(b1-4)GlcNAc(b1-3)Gal(b1-4)GlcNAc(b1-2)[Gal(b1-4)GlcNAc(b1-3)Gal(b1-4)GlcNAc(b1-3)Gal(b1-4)GlcNAc(b1-3)Gal(b1-4)GlcNAc(b1-3)Gal(b1-4)GlcNAc(b1-6)]Man(a1-6)[Gal(b1-4)GlcNAc(b1-3)Gal(b1-4)GlcNAc(b1-3)Gal(b1-4)GlcNAc(b1-3)Gal(b1-4)GlcNAc(b1-3)Gal(b1-4)GlcNAc(b1-2)Man(a1-3)]Man(b1-4)GlcNAc(b1-4)[Fuc(a1-6)]GlcNAc
# Outline: as §1
# [22] = biological target: Gal(b1-4)GlcNAc(b1-3)Gal(b1-4)GlcNAc(b1-3)[Gal(b1-4)GlcNAc(b1-3)Gal(b1-4)GlcNAc(b1-6)]GalNAc
# Outline: as §1
# [23] = biological target: Gal(b1-4)GlcNAc(b1-3)Gal(b1-4)GlcNAc(b1-6)[Gal(b1-3)]GalNAc
# Outline: as §1
binder,measurement,setting,value
B1,glycan array binding signal (z-score),[1],2.57
same,glycan array binding signal (z-score),[2],-0.336
same,glycan array binding signal (z-score),[3],0.023
same,glycan array binding signal (z-score),[4],-0.109
same,glycan array binding signal (z-score),[5],2.8
same,glycan array binding signal (z-score),[6],-0.532
same,glycan array binding signal (z-score),[7],-0.003
same,glycan array binding signal (z-score),[8],-0.017
same,glycan array binding signal (z-score),[9],2.33
same,glycan array binding signal (z-score),[10],2.23
same,glycan array binding signal (z-score),[11],0.001
same,glycan array binding signal (z-score),[12],4.58
same,glycan array binding signal (z-score),[13],1.2
same,glycan array binding signal (z-score),[14],0.634
same,glycan array binding signal (z-score),[15],15.2
same,glycan array binding signal (z-score),[16],0.299
same,glycan array binding signal (z-score),[17],10.6
same,glycan array binding signal (z-score),[18],0.552
same,glycan array binding signal (z-score),[19],0.445
same,glycan array binding signal (z-score),[20],7.28
same,glycan array binding signal (z-score),[21],3.33
same,glycan array binding signal (z-score),[22],0.573
same,glycan array binding signal (z-score),[23],-0.044
